Screening data: PubChem BioAssay, several laboratories
Most compounds without a hit are left out; they make up all but 27% or so of the library.
CYP2C19 inh = blockers of cytochrome P450 2C19 activity – biochemical, luminescence, ADME assay, primary screen; P33261; CYP2C19 Supersomes, luciferin-H EGE luminescence, 30 min; inhibition, % at 5 µM; 96,000 compounds, 21% hits; AID 778, 2007;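 active = CYP2C19 inhibition above a set limit at 5 µM in the primary screen, cut at about 50% in these data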
Target sequence (P33261 whole entry, looked up): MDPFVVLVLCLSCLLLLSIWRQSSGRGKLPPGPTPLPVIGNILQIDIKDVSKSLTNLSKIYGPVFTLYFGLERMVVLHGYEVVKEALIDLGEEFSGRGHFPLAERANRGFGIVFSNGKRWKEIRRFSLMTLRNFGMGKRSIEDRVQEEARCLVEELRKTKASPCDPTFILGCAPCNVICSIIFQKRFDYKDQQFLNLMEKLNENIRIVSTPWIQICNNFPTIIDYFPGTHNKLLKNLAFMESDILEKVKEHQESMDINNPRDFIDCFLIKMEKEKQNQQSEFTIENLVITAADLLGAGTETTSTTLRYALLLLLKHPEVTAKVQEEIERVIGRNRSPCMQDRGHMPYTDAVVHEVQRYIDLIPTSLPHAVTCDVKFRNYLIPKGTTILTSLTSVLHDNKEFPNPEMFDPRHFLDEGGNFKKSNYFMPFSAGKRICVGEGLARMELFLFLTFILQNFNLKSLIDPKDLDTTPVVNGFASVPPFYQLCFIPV
CYP2C9 act = human CYP2C9 activators, primary screen, biochemical, luminescence. recombinant CYP2C9, luciferin-H conversion; active compounds read high; factor 1 = untreated enzyme, 0 = blocked. 96,000 compounds, 1.4% hits. activation factor at 5 µM;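 active = activation factor of 2 or more for CYP2C9 at a 5 µM dose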
CYP2C9 inh = blockers of cytochrome P450 2C9 activity – biochemical, luminescence, ADME assay, primary screen; inhibition, % at 5 µM; 96,000 compounds, 20% hits; CYP2C9 Supersomes, luciferin-H conversion; P11712;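 active = blocking of liver enzyme CYP2C9 beyond about 50% at 5 µM, limit read from the data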
Cav32 inh = Cav3.2 calcium influx blockers – cell-based, Fluo-4 calcium fluorescence, FDSS, MLSMR library, primary screen; Cav3.2-expressing cells; active compounds read low; B-score at 10 µM; 100,000 compounds, 4% hits; AID 449739, 2010;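 active = single-dose well whose peak fluorescence ratio is a statistical outlier from its plate by either plate-standardised score or position-corrected B-score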
CYP2C19 act = human CYP2C19 activators, primary screen, biochemical, luminescence; recombinant CYP2C19, luciferin-H EGE luminescence; active compounds read high; 0 = fully inhibited enzyme, 1 = untreated enzyme; 96,000 tested, under 10 active; Cytochrome P450 2C19 (Homo sapiens), P33261; activation factor at 5 µM; AID 1025, 2008;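 active = activation factor of at least 2 at 5 µM in the primary screen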
Each line names hits and unclear results; the compound was inactive in the other large screens.

O=C(CCc1ccc(S(=O)(=O)N2CCOCC2)cc1)Oc1ccccc1	none
COC(=O)c1ccc(CSc2ncn[nH]2)o1	none
COc1cc(C2c3c(-c4cc(Cl)c(C)cc4O)n[nH]c3C(=O)N2Cc2cccnc2)ccc1O (stereo not given)	none
CCOC(=O)N1CCC(N2Cc3cccc(C(=O)Nc4cc(F)ccc4F)c3C2=O)CC1	CYP2C9 inh 78
Cn1c(SCC(=O)N(C2CCCCC2)C2CCCCC2)nnc1-c1cccs1	none
C=CCn1c(SCC(=O)Nc2ccccc2CC)nnc1-c1ccncc1	CYP2C19 inh 91.1
O=C(N/N=C\c1cc(Br)cs1)C1COc2ccccc2O1 (stereo not given)	none
CCCc1cc(=O)[nH]c(SCCOC(=O)c2ccccc2)n1	CYP2C19 inh 54, CYP2C9 inh 71 (no result: Cav32 inh)
CN(c1ccccc1C(=O)NCc1ccco1)S(C)(=O)=O	none
O=C1c2ccccc2C(=O)N1CC1c2ccccc2CCN1S(=O)(=O)c1cnc[nH]1 (stereo not given)	CYP2C19 inh 78, CYP2C9 inh 97
COc1ccc(C(C)C)cc1S(=O)(=O)N1CCN(C)CC1	none
N#CCCN(CCC#N)c1nncs1	none
CSc1cccc(NC(=O)/C=C/c2ccccc2)c1	CYP2C19 inh 55.4, Cav32 inh -6.34
O=C(CSc1nnc(-c2ccncc2)n1Cc1ccco1)Nc1ccccc1Cl	CYP2C19 inh 97.3, CYP2C9 inh 89.3
COc1ccc(-c2cnc(N)nc2-c2ccc(OC)cc2O)cc1	none
Cc1cc(C(=O)OCC(=O)N2CCc3ccccc32)c(C)o1	none
Cc1ccc(CN(C)CCc2ccccn2)cc1	none
COC(=O)COc1ccc(S(=O)(=O)Nc2ccccc2SC)cc1	none (no result: CYP2C19 inh, CYP2C9 act, CYP2C9 inh, CYP2C19 act)
CCc1ccc(NC(=O)N(Cc2cccnc2)Cc2ccco2)cc1	CYP2C19 inh 98, CYP2C9 inh 87
CCn1c(SCC(=O)c2ccc(OC)cc2)nnc1C1CC1	CYP2C19 inh 55
O=C1NC2(CCCCC2)N=C1c1ccc(Br)cc1	CYP2C19 inh 57.1
CCOC(=O)c1c(-c2cccs2)csc1NC(=O)CSc1ncn[nH]1	CYP2C19 inh 86, CYP2C9 inh 95, Cav32 inh -4.7
O=C(NCc1ccncc1)/C(=N/O)c1ccccc1	none
CCOC(=O)N1CCC(NC(=O)c2ccc(CNS(=O)(=O)c3ccc(F)cc3)cc2)CC1	none
O=C1CC2(CCCC2)Oc2ccccc21	none (no result: CYP2C19 inh, CYP2C9 act, CYP2C9 inh, CYP2C19 act)
CCCn1nnnc1NC(=O)CSc1ccc(Cl)cc1	CYP2C19 inh 82, CYP2C9 inh 66
CC1OC(Oc2ccc3ccc(=O)oc3c2-c2c(O)ccc3cc(Oc4ccc5ccc(=O)oc5c4)c(=O)oc23)C(O)C(O)C1O (stereo not given)	none (no result: CYP2C19 inh, CYP2C9 act, CYP2C9 inh, CYP2C19 act)
O=C(c1ccc(Cl)cc1)N1CCC(O)(CSc2ccccc2)CC1	CYP2C19 inh 54.0 (no result: Cav32 inh)
CCc1nnc(NC(=O)CSc2nnc3c4ccccc4n(C)c3n2)s1	CYP2C9 inh 57.9
COc1cccc(OC)c1OCCOCCn1cnc2ccccc2c1=O	CYP2C19 inh 77
CCc1ccc(NC(=O)c2ccnc(C(C)(C)C)c2)cc1	none
Cc1nc2c(F)c(F)c(C(F)(F)F)c(F)c2[nH]1	CYP2C19 inh 61
CCOC(=O)C1=C(C)NC(=O)NC1c1ccc(OC)c(CN2CCOCC2)c1 (stereo not given)	none
CCC(=O)Oc1c(S(=O)(=O)c2ccc(C)cc2)c(C)nn1C(C)(C)C	CYP2C19 inh 69, CYP2C9 inh 52
COc1ccc(CCNC(=O)c2ccc(Cl)cc2)cc1	none
O=C(CCc1n[nH]c(=O)[nH]c1=O)N1CCOCC1	none
CCOc1ccc(-c2nc(N)nc(C)c2-c2ccc(OC)c(OC)c2)c(O)c1	none
Cc1ccc(S(=O)(=O)Cc2cccc(C(=O)N3CCOCC3)c2)cc1	none
O=C(NCCc1ccccc1)c1ccco1	none (no result: CYP2C19 inh, CYP2C9 act, CYP2C9 inh, CYP2C19 act)
Cc1noc(C)c1COc1ccc(C(=O)OCC(=O)c2ccc3c(c2)OCCO3)cc1	none
O=C(O)COCc1nc2ccccc2[nH]1	none
CCCc1nc2ccccc2n1CCOc1ccccc1	CYP2C19 inh 61, Cav32 inh -5.3
O=C(CN(c1ccc(F)cc1)S(=O)(=O)c1ccc2c(c1)OCCO2)Nc1cccnc1	CYP2C19 inh 92, CYP2C9 inh 99
O=S(=O)(N/N=C1/CCCc2ccccc21)c1ccc(Br)cc1	Cav32 inh -4.2 (no result: CYP2C19 inh, CYP2C9 act, CYP2C9 inh, CYP2C19 act)
COc1ccc(-n2c(N)c(C(=O)NCc3ccco3)c3nc4ccccc4nc32)cc1	none
Cc1cccc(C)c1OCCCCn1cnc2ccccc2c1=O	CYP2C9 inh 53
COc1ccc(-n2cnnc2SCC(=O)N(C)C2CCS(=O)(=O)C2)cc1 (stereo not given)	none
CCOn1c(-n2nc(C)cc2C)nc2ccccc2c1=O	CYP2C19 inh 62.8
COC(=O)CSc1nc2c(c(-c3ccc(C)o3)c1C#N)CCCC2	none
CCc1nnc(NC(=O)CSc2nc(C3CCCCC3)nc3ccccc23)s1	none
c1ccc2nc3ccccc3nc2c1	Cav32 inh -4.4 (no result: CYP2C19 inh, CYP2C9 act, CYP2C9 inh, CYP2C19 act)
CC[C@@H]1CN(C)[C@H]2Cc3c([nH]c4ccccc34)C(=O)C[C@@H]1[C@@H]2C(=O)OC	none (no result: CYP2C19 inh, CYP2C9 act, CYP2C9 inh, CYP2C19 act)
COCOc1ccc(C2CC(=O)c3c(OCOC)cc(OCOC)cc3O2)cc1 (stereo not given)	none (no result: CYP2C19 inh, CYP2C9 act, CYP2C9 inh, CYP2C19 act)
CCOC(=O)c1sc(NC(=O)CSc2nc(-c3ccco3)cc(C(F)(F)F)n2)c(C#N)c1C	CYP2C9 inh 74
Cc1cc(C)c(S(=O)(=O)N(C2=NCCS2)S(=O)(=O)c2c(C)cc(C)cc2C)c(C)c1	none (no result: CYP2C19 inh, CYP2C9 act, CYP2C9 inh, CYP2C19 act)
CN(C)C(=O)c1cc(F)ccc1Sc1cc(Cl)ccc1Cl	CYP2C19 inh 98 (no result: Cav32 inh)
O=C(c1cccs1)c1coc2ccc(O)c(CN3CCOCC3)c12	CYP2C19 inh 65.0, CYP2C9 inh 73.0
CCOc1cc(NC(=O)c2ccco2)c(OCC)cc1NC(=O)c1cc(OC)c(OC)c(OC)c1	CYP2C9 inh 57
COc1cc(C(=O)OCC(=O)NC2CCCC2)cc(NC(=O)c2ccco2)c1OC	CYP2C19 inh 78, CYP2C9 inh 73
COc1cc(Br)cc2cc(C(=O)N3CCN(c4ccccn4)CC3)c(=O)oc12	CYP2C19 inh 74.2, CYP2C9 inh 57.0
CCOC(=O)c1cccc(C(=O)OCC)n1	none
C#CCNC(=O)C1=C[C@H](C2CCCCC2)C[C@H](OCCCCO)O1	none (no result: CYP2C19 inh, CYP2C9 act, CYP2C9 inh, CYP2C19 act)
CC(C)c1ccccc1OCCCCCNCCO	CYP2C19 inh 59
CCOc1cc(S(=O)(=O)N2CCC(Cc3ccccc3)CC2)c(OCC)cc1-n1cnnn1	CYP2C19 inh 53, CYP2C9 inh 73
c1ccc2c(c1)[nH]c1c(N3CCC4(CC3)OCCO4)ncnc12	CYP2C19 inh 67.9
